From PubChem BioAssay AID1159580 (chemical genetic matrix, 2015)
“And” between values parts separate entries of the source, which are not always exact repeats. Identical values can stand only once. Screen size: about 5,500 compounds; about 2,000 (36%) were called active. Another 18% or so got no clear call; they are omitted. Cut-off read from the data, not from the text of the source: active = normalized growth mostly below about 0.91 (no sharp cut-off); inconclusive = no clear call, values can overlap the other calls; inactive = mostly above about 0.92. This is one part of the list.

Experiment: chemical genetic growth profiling, strain panel (AID 1159580);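 note: tested at 20 µM; growth read once vehicle control cultures reached saturation at 30 °C; 1 = growth at the plate median or of vehicle wells; lower values mean less growth of the strain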
Conditions: S. cerevisiae deletion strains, growth OD

Measured: normalized growth

C[C@]12CCC(=O)C=C1CCC1C2[C@@H](O)C[C@@]2(C)C1CC[C@]2(O)C(=O)COC(=O)CCC(=O)O (stereo not given in full)
inactive: locus YAL021C, strain ccr4, stronger effect = lower value 1.02 | locus YAL026C, strain drs2, stronger effect = lower value 1.01 | locus YAL030W, strain snc1, stronger effect = lower value 1.01 | locus YBL061C, strain skt5, stronger effect = lower value 1.02 | locus YBR009C, strain hhf1, stronger effect = lower value 1 | locus YBR021W, strain FUR4, stronger effect = lower value 1.01 | locus YBR023C, strain chs3, stronger effect = lower value 1.02 | locus YBR171W, strain sec66, stronger effect = lower value 1.02 | locus YBR229C, strain ROT2, stronger effect = lower value 1.01 | locus YBR231C, strain swc5, stronger effect = lower value 1.02 | locus YBR279W, strain paf1, stronger effect = lower value 1 | locus YCL011C, strain gbp2, stronger effect = lower value 1.01 | locus YCL016C, strain dcc1, stronger effect = lower value 0.993 | locus YCL029C, strain bik1, stronger effect = lower value 0.999 | locus YCL061C, strain MRC1, stronger effect = lower value 1.02 | locus YCL069W, strain vba3, stronger effect = lower value 1.01 | locus YCR088W, strain abp1, stronger effect = lower value 1.01 | locus YDL005C, strain med2, stronger effect = lower value 1.02 | locus YDL035C, strain GPR1, stronger effect = lower value 1.01 | locus YDL040C, strain nat1, stronger effect = lower value 1.01 | locus YDL074C, strain BRE1, stronger effect = lower value 1.01 | locus YDL101C, strain DUN1, stronger effect = lower value 1 | locus YDL185W, strain tfp1, stronger effect = lower value 1 | locus YDL192W, strain arf1, stronger effect = lower value 1.01 | locus YDR001C, strain nth1, stronger effect = lower value 1.02 | locus YDR069C, strain doa4, stronger effect = lower value 1.02 | locus YDR101C, strain arx1, stronger effect = lower value 1.01 | locus YDR137W, strain rgp1, stronger effect = lower value 1.02 | locus YDR150W, strain NUM1, stronger effect = lower value 1.01 | locus YDR159W, strain sac3, stronger effect = lower value 1.03 | locus YDR162C, strain NBP2, stronger effect = lower value 1.01 | locus YDR195W, strain ref2 0.997 | locus YDR297W, strain sur2, stronger effect = lower value 1.02 | locus YDR318W, strain mcm21, stronger effect = lower value 0.995 | locus YDR334W, strain swr1, stronger effect = lower value 1.01 | locus YDR335W, strain msn5, stronger effect = lower value 1.01 | locus YDR388W, stronger effect = lower value 1 | locus YDR392W, strain spt3, stronger effect = lower value 0.969 | locus YDR502C, strain sam2, stronger effect = lower value 0.999 | locus YEL003W, strain gim4, stronger effect = lower value 1.03 | locus YEL037C, strain rad23, stronger effect = lower value 1.01 | locus YEL061C, strain CIN8 (second series), stronger effect = lower value 1.03 | locus YEL061C, strain CIN8, stronger effect = lower value 1.01 | locus YER015W, strain faa2, stronger effect = lower value 0.998 | locus YER016W, strain bim1, stronger effect = lower value 1.01 | locus YER110C, stronger effect = lower value 1.01 | locus YER111C, strain swi4, stronger effect = lower value 1.02 | locus YER155C, strain BEM2 (second series), stronger effect = lower value 1.03 | locus YER155C, strain BEM2, stronger effect = lower value 0.997 | locus YER167W, strain BCK2, stronger effect = lower value 1.01 | locus YFR010W, strain ubp6, stronger effect = lower value 1.02 | locus YGL078C, strain dbp3, stronger effect = lower value 0.996 | locus YGL086W, strain mad1, stronger effect = lower value 0.999 | locus YGL167C, strain pmr1, stronger effect = lower value 1.03 | locus YGL173C, strain kem1, stronger effect = lower value 1.02 | locus YGL227W, strain vid30, stronger effect = lower value 1.01 | locus YGL240W, strain doc1, stronger effect = lower value 1.02 | locus YGL248W, strain PDE1, stronger effect = lower value 1 | locus YGL253W, strain hxk2, stronger effect = lower value 0.99 | locus YGR078C, strain PAC10, stronger effect = lower value 1.01 | locus YGR135W, strain pre9, stronger effect = lower value 0.989 | locus YGR252W, strain gcn5, stronger effect = lower value 0.943 | locus YHR013C, strain ard1, stronger effect = lower value 1.02 | locus YHR027C, strain rpn1, stronger effect = lower value 1.02 | locus YHR030C, strain SLT2, stronger effect = lower value 1.01 and 0.974 | locus YHR079C, strain IRE1 (second series), stronger effect = lower value 1 | locus YHR079C, strain IRE1, stronger effect = lower value 0.976 | locus YHR094C, strain hxt1, stronger effect = lower value 0.993 | locus YHR129C, strain ARP1, stronger effect = lower value 1 | locus YHR142W, strain chs7, stronger effect = lower value 1.01 | locus YHR200W, strain rpn10, stronger effect = lower value 1.01 | locus YIL066C, strain RNR3, stronger effect = lower value 1.01 | locus YIL073C, strain SPO22, stronger effect = lower value 1.02 | locus YIL125W, strain kgd1, stronger effect = lower value 1 | locus YIR030C, strain dcg1, stronger effect = lower value 1 | locus YJL092W, strain hpr5, stronger effect = lower value 1.02 | locus YJL095W, strain BCK1 (second series), stronger effect = lower value 1.02 | locus YJL095W, strain BCK1, stronger effect = lower value 1.01 and 0.976 | locus YJL115W, strain asf1, stronger effect = lower value 1.02 | locus YJL129C, strain trk1, stronger effect = lower value 1.03 | locus YJL134W, strain LCB3, stronger effect = lower value 1.01 | locus YJL154C, strain vps35, stronger effect = lower value 1.02 | locus YJL164C, strain tpk1, stronger effect = lower value 1.02 | locus YJL166W, strain qcr8, stronger effect = lower value 1 | locus YJL168C, strain set2, stronger effect = lower value 0.996 | locus YJL187C, strain SWE1 (second series), stronger effect = lower value 1.01 | locus YJR043C, strain POL32, stronger effect = lower value 1.02 | locus YJR066W, strain TOR1, stronger effect = lower value 0.931 | locus YJR075W, strain HOC1, stronger effect = lower value 1.02 | locus YKL009W, strain mrt4, stronger effect = lower value 1.02 | locus YKL068W, stronger effect = lower value 0.998 | locus YKL085W, strain MDH1 (second series), stronger effect = lower value 0.999 | locus YKL085W, strain MDH1, stronger effect = lower value 0.999 | locus YKL160W, strain elf1, stronger effect = lower value 1.01 | locus YKR001C, strain vps1, stronger effect = lower value 1.01 | locus YKR026C, strain gcn3, stronger effect = lower value 1.02 | locus YKR091W, strain srl3, stronger effect = lower value 1 | locus YLL001W, strain dnm1, stronger effect = lower value 1.01 | locus YLL026W, stronger effect = lower value 1.01 | locus YLL041C, strain sdh2, stronger effect = lower value 1.03 | locus YLR027C, strain aat2, stronger effect = lower value 1.01 | locus YLR039C, strain RIC1, stronger effect = lower value 1.02 | locus YLR058C, strain SHM2, stronger effect = lower value 0.989 | locus YLR102C, strain apc9, stronger effect = lower value 1 | locus YLR113W, strain HOG1, stronger effect = lower value 0.977 | locus YLR221C, strain rsa3, stronger effect = lower value 1.02 | locus YLR258W, strain gsy2, stronger effect = lower value 1.01 | locus YLR262C, strain YPT6 (second series), stronger effect = lower value 1.02 | locus YLR262C, strain YPT6, stronger effect = lower value 1.06 | locus YLR268W, strain sec22, stronger effect = lower value 0.992 | locus YLR320W, strain mms22, stronger effect = lower value 0.979 | locus YLR330W, strain CHS5, stronger effect = lower value 1.01 | locus YLR342W, strain FKS1 (second series), stronger effect = lower value 0.998 | locus YLR342W, strain FKS1, stronger effect = lower value 1.01 | locus YLR357W, strain rsc2, stronger effect = lower value 0.995 | locus YLR370C, strain arc18, stronger effect = lower value 1.01 | locus YLR371W, strain rom2, stronger effect = lower value 0.996 | locus YLR384C, strain iki3, stronger effect = lower value 1.02 | locus YLR418C, strain cdc73, stronger effect = lower value 0.988 | locus YML016C, strain PPZ1, stronger effect = lower value 1 | locus YML032C, strain rad52, stronger effect = lower value 0.994 | locus YML120C, strain ndi1, stronger effect = lower value 1.02 | locus YML124C, strain tub3, stronger effect = lower value 0.994 | locus YMR058W, strain fet3, stronger effect = lower value 1.02 | locus YMR078C, strain ctf18, stronger effect = lower value 1 | locus YMR125W, strain sto1, stronger effect = lower value 1.01 | locus YMR129W, stronger effect = lower value 1.02 | locus YMR205C, strain PFK2, stronger effect = lower value 1.03 | locus YMR223W, strain ubp8, stronger effect = lower value 0.992 | locus YMR231W, strain pep5, stronger effect = lower value 1.01 | locus YMR307W, strain GAS1, stronger effect = lower value 1.04 | locus YNL067W, strain RPL9B, stronger effect = lower value 1.01 | locus YNL071W, strain lat1, stronger effect = lower value 1.01 | locus YNL183C, strain NPR1, stronger effect = lower value 0.951 | locus YNL209W, strain ssb2, stronger effect = lower value 1.01 | locus YNL233W, strain BNI4, stronger effect = lower value 1 | locus YNL248C, strain rpa49, stronger effect = lower value 1.04 | locus YNL250W, strain rad50, stronger effect = lower value 1 | locus YNL271C, strain bni1, stronger effect = lower value 1.01 | locus YNL298W, strain CLA4, stronger effect = lower value 1.01 | locus YNL307C, strain MCK1, stronger effect = lower value 1.01 | locus YNL322C, strain KRE1 (second series), stronger effect = lower value 1.02 | locus YNL322C, strain KRE1, stronger effect = lower value 1.01 | locus YNR049C, strain mso1, stronger effect = lower value 1.02 | locus YNR052C, strain pop2, stronger effect = lower value 1 | locus YOL006C, strain TOP1, stronger effect = lower value 1.01 | locus YOL012C, strain htz1 0.91 | locus YOL147C, strain pex11, stronger effect = lower value 1 | locus YOR001W, strain rrp6, stronger effect = lower value 1.02 | locus YOR061W, strain CKA2, stronger effect = lower value 1.01 | locus YOR069W, strain VPS5, stronger effect = lower value 1.01 | locus YOR070C, strain gyp1, stronger effect = lower value 1 | locus YOR080W, strain dia2, stronger effect = lower value 1.01 | locus YOR083W, strain WHI5, stronger effect = lower value 0.983 | locus YOR106W, strain vam3, stronger effect = lower value 1.04 | locus YOR136W, strain idh2, stronger effect = lower value 1.01 | locus YOR144C, strain elg1, stronger effect = lower value 1 | locus YOR184W, strain ser1, stronger effect = lower value 1.01 | locus YOR231W, strain MKK1, stronger effect = lower value 0.997 | locus YOR265W, strain rbl2, stronger effect = lower value 1.01 | locus YOR270C, strain vph1, stronger effect = lower value 0.99 | locus YOR290C, strain snf2, stronger effect = lower value 0.988 | locus YOR316C, strain cot1, stronger effect = lower value 1.01 | locus YPL051W, strain arl3, stronger effect = lower value 1 | locus YPL055C, strain LGE1, stronger effect = lower value 1.01 | locus YPL078C, strain atp4, stronger effect = lower value 1 | locus YPL106C, strain sse1, stronger effect = lower value 1 | locus YPL240C, strain hsp82, stronger effect = lower value 1 | locus YPL241C, strain CIN2, stronger effect = lower value 1.01 | locus YPL256C, strain CLN2, stronger effect = lower value 0.98 | locus YPR119W, strain clb2, stronger effect = lower value 1.01 | locus YPR141C, strain kar3, stronger effect = lower value 1.01 | locus YPR163C, strain tif3, stronger effect = lower value 1.01 | locus YPR167C, strain met16, stronger effect = lower value 1.01 | strain wtn01, stronger effect = lower value 0.996
